Measurements: PubChem BioAssay AID504847 (National Center for Advancing Translational Sciences (NCATS), 2011)
“And” between values parts separate entries of the source, which are not always exact repeats. Equal entries are not always repeated. Among all 400,000 compounds or so, about 3,700 (0.93%) were called active. Another 3% or so got no clear call; they are omitted. The entries come from a sample that favours actives as a whole. Unmarked numbers belong to inactive results. Calls come from the whole dose curve; as a rule, active = well fitted inhibition curve with a large enough effect; inconclusive = small, poorly fitted or top-dose-only effect, or another doubt; inactive = no such curve, though single readings can be large or run the other way.

Each compound was assayed against Vitamin D3 receptor (Homo sapiens) (UniProt P11473) (assay: Inhibitors of the vitamin D receptor (VDR): qHTS). Conditions: VDR-SRC2-3 peptide fluorescence polarization, 2 h; max response, negative = inhibition: active compounds read low.
Vitamin D3 receptor (Homo sapiens), sequence (P11473 whole entry, looked up): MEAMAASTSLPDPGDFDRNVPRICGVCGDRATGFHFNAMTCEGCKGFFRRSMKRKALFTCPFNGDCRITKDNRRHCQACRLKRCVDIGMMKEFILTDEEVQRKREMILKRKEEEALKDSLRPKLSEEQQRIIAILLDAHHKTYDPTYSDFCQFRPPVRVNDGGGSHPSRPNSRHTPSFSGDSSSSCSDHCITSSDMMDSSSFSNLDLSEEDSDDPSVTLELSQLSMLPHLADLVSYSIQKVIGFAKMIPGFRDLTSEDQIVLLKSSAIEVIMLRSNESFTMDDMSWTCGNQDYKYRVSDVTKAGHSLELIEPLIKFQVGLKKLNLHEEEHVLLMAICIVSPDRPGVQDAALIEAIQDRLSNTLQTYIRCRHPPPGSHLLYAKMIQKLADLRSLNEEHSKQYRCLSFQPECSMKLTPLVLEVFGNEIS
Summary of the method: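 Fluorescence polarization assay of small-molecule disruption of VDR binding to coregulator peptide SRC2-3. Compounds and controls pin-transferred, then read after 2 h incubation at ambient room temperature.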
% is set by controls: 0 for no effect and ±100 for the full control effect; potency is the fitted concentration of half-maximal effect.

SMILES | max response, negative = inhibition | Potency
CC(=O)c1cccc(NC(=O)c2cc(C)nn2-c2ccccc2)c1 | -12.6% | 
N#Cc1c(N)sc2c1CCN(C(=O)OCc1ccccc1)C2 | -3.82% | 
C=CCOC(=O)C(=C)C | 10.1% | 
Cc1ccc(C(=O)NC(=S)NCc2cccnc2)cc1 | -6.42% | 
CCOc1ccc(N(CC)C(=O)c2cc3c(=O)oc4ccccc4c3s2)cc1 | -18% | 
Cc1ccc(-c2nn(CC(C)(C)C)c3ncnc(N)c23)cc1 | -0.691% | 
CN(C)C(=O)N=NC(=O)N(C)C |  | 20 µM (active)
COc1ccc(NC(=O)c2cc3cc(C)ccc3n2C)cc1 | 8.19% | 
CCCCCCCC[C@@H](O)/C=C/C=C/C=C\[C@@H](O)CCCC(=O)O | 10.9% | 
Cn1cc(-c2nc3cnc(N4CCNCC4)nc3n(CCC#N)c2=O)c2ccccc21 | -5.94% | 
O=C(/C(=C/c1cccc(Cl)c1)c1nc2ccccc2[nH]1)c1ccccc1 |  | 79.4 µM (active)
CO/N=C(\C(=O)N[C@@H]1C(=O)N2C(C(=O)O)=C(COC(C)=O)CS[C@H]12)c1csc(N)n1 (stereo in doubt) | -16.4% and -7.75% and -25.8% | 
CCCCC/C=C\C[C@H](O)/C=C/C=C/C=C/[C@@H](O)CCCC(=O)O | 7.71% | 
Cn1c(=O)c2c(ncn2CC(=O)Nc2cccc(C(F)(F)F)c2)n(C)c1=O | 2.35% | 
CNC(=O)c1csc(-c2ccccc2)n1 | 4.33% | 
CC1(C)OC2CO[C@]3(COS(N)(=O)=O)OC(C)(C)OC3C2O1 (stereo partly specified) | -14.1% | 
COc1ccc2ncc3c(-c4ccc(C)c(C)c4)nn(CC(=O)NC4CCCC4)c3c2c1 | 5.23% | 
Cc1ccc(NC(=S)NCCc2ccc(Cl)cc2)c(C)c1 | 2.39% | 
O=C(CSc1nc(-c2ccccc2)cs1)Nc1cccc([N+](=O)[O-])c1 | -15.3% | 
COc1ccc(CCNC(=O)CCCCn2c(=O)c3ccccc3n(Cc3ccccc3C)c2=O)cc1OC | 7.91% | 
O=C(c1ccc2c(c1)C(=O)N(c1ccc(Cl)cc1)C2=O)N1CCN(c2ccccn2)CC1 | -2.28% | 
CN1CCN2c3ccccc3Cc3ccccc3[C@@H]2C1 | -7.22% | 

SMILES | max response, negative = inhibition | Potency
COc1ccc(NC(=O)C(=O)NCc2ccco2)cc1 | -7.31% | 
Nc1ccc2nc3c(=O)[nH]c(=S)[nH]c3nc2c1 |  | 79.4 µM (active)
Cc1c(Cl)cccc1-c1ccc(CNCCCSc2nnnn2C)o1 | 17.5% | 
Cc1ccc(-n2nc(-c3ccco3)cc2C(=O)NCc2cccnc2)cc1 |  | 70.8 µM (active)
Cc1ccc2nc(-c3ccc(C)c(NC(=O)Cc4ccccc4)c3)oc2c1 | -21.8% | 
COc1ccc(CCN2C(=O)C(C)=C(C)C2=O)cc1OC | -14.3% | 
COc1cc(C(=S)N2CCOCC2)cc(OC)c1OC(=O)c1cc([N+](=O)[O-])cc([N+](=O)[O-])c1 | -18.9% | 
CC(=O)Nc1ccc(S(=O)(=O)N2N=NC3C2C2CC4C3(CN(C(=O)OC(C)(C)C)S4(=O)=O)O2)cc1 (stereo unspecified) | -28.4% | 
COCCNC(=S)Nc1cc(S(=O)(=O)N2CCOCC2)ccc1N1CCCCC1 |  | 35.5 µM (active)
Cc1cccc(C2CC(=O)Oc3c2c(=O)n(C)c2ccccc32)c1 (stereo unspecified) | 0.823% | 
O=[N+]([O-])c1ccccc1SNc1ccccn1 | -25% | 
O=C(OCc1cc(Cl)ccc1OC(F)F)c1cccnc1 | 3.25% | 
O=C(CSc1nccn1C1CCCC1)Nc1cc(C(F)(F)F)ccc1Cl | 24.3% | 
c1ccc2c(CNn3cnnc3)cccc2c1 | -17.7% | 
O=C(Cn1ncc(N2CCCC2)c(Br)c1=O)c1ccc(Cl)cc1 | -1.29% | 
CCOC(=O)C1(CCOC)CCN(Cc2cc3ccccc3s2)CC1 |  | 44.7 µM (active)
O=C(O)c1ccccc1CSc1nc2ccccc2s1 |  | 89.1 µM (active)
COc1cc(/C=N/O)cc(Br)c1OCc1cccc(Cl)c1 | 4.44% | 
CCOC(=O)c1c(C)oc2nc(C)nc(N3CCN(c4ccc(OC)cc4)CC3)c12 | 5.63% | 
Cc1cc(C)c(-c2n[nH]c3c2C(c2ccccc2F)N(CCO)C3=O)c(O)c1 (stereo unspecified) | 7.23% | 
CCC(=O)N1CCc2cc(Br)cc(S(=O)(=O)CCC(=O)NCc3ccccc3OC)c21 | -6.5% | 
O=C1NN(c2ccccc2)C(=O)/C1=C/c1ccc(-c2cccc(C(=O)O)c2)o1 |  | 89.1 µM (active)

SMILES | max response, negative = inhibition | Potency
CCCN(CCC)CCCNC(=O)Cn1ncc2c3ccccc3n(Cc3ccccc3)c2c1=O | 11.1% | 
Cc1ccc(C(=O)Nc2ccc3[nH]c(=O)c(=O)[nH]c3c2)cc1 | -3.19% | 
O=C(Cn1nc(CNc2ccc(Cl)cc2)[n+]2c1CCCCC2)c1ccc(Cl)cc1 |  | 79.4 µM (active)
Cc1cccc(OP(=O)(Nc2c(C)n(C)n(-c3ccccc3)c2=O)Oc2cccc(C)c2)c1 | 10.3% | 
C#CC(C)(CC)NC(=O)Cn1nnc(-c2ccc(OCc3c(F)cccc3Cl)cc2)n1 (stereo unspecified) | 15.5% | 
Cc1cc(C)cc(-n2ccnc2SCC(=O)Nc2nc3ccccc3s2)c1 | -5.28% | 
O=C(NCC1COc2ccccc2O1)C1(c2ccccc2)CCCC1 (stereo unspecified) | -20% | 
COc1ccc(Cn2c(=O)n(-c3ccccc3C)c(=O)c3c4c(sc32)CN(C(C)=O)CC4)cc1 | 7.19% | 
COc1cc(C(=O)N2CCC(c3ccncc3)CC2)cc(OC)c1OC | 6.52% | 
O=C(Nc1ccc([N+](=O)[O-])cc1)OCCc1ccccn1 | -15.4% | 
COc1ccc(S(=O)(=O)Nc2cccc3cccnc23)c(N)c1 | -18.8% | 
O=C1N=C(N2CCc3ccccc3C2)S/C1=C\c1ccc(O)cc1 | 17.3% | 
Cc1ccc(NC(=O)C(=O)NCC(c2cccnc2)N2CCOCC2)cc1 (stereo unspecified) | 7.68% | 
Cc1ccc(S(=O)(=O)c2nc(-c3cccs3)oc2NCc2cccnc2)cc1 | -8.24% | 
CCOc1cc(C(=O)OCC(=O)Nc2cccc(C)c2)ccc1OCC(=O)N1CCOCC1 | 8.55% | 
COCCNC(=O)Nc1ccc2nc(-c3ccco3)c(-c3ccco3)nc2c1 |  | 79.4 µM (active)
CCNCCC(=O)N1c2ccccc2Sc2ccc(NC(=O)OCC)cc21 | -7.06% | 
Cc1ccc(-c2noc(-c3nnn(-c4cccc(C(F)(F)F)c4)c3N)n2)cc1 | 7.83% | 
CCn1cc(C(=O)NCC2COc3ccccc3O2)c2cc(OC)c(OC)cc2c1=O (stereo unspecified) | -12.1% | 
CCOc1ccc(-c2cc3nc(C4CCN(C(=O)OC(C)(C)C)CC4)c(C(=O)Nc4ccc(C(=O)OC)cc4)cn3n2)cc1 | -12.8% | 
O=c1ccc2c(-c3ccccc3S(=O)(=O)O)c3ccc(O)c(O)c3oc-2c1O |  | 35.5 µM (active)
COC(=O)c1cccc(NC(=O)c2cccc(N3C(=O)CCC3=O)c2)c1 | -2.51% | 

SMILES | max response, negative = inhibition | Potency
CN(C)c1cccc(C(=O)Nc2nc3ccc(S(=O)(=O)NC(C)(C)C)cc3s2)c1 | 8.63% | 
O=C(Cn1cnc2c(OCc3ccccc3)ncnc21)NCc1nc2ccccc2[nH]1 |  | 79.4 µM (active)
COc1ccc(CCNC(=O)c2ccc3c(c2)nc(C)n3-c2ccc(Br)cc2)cc1OC | 12.9% | 
CNS(=O)(=O)c1cccc(C(=O)NCC2CCCCC2)c1 | 12.7% | 
CC(=O)Oc1ccc(N(C(C)=O)S(=O)(=O)c2ccc3ccccc3c2)cc1Br | 7.52% | 
COCCOC(=O)c1sc(=S)n(CCOC)c1N | -9.87% | 
CCN(CC)c1nn2c(=O)c(C(=O)NCCc3ccccc3)cnc2s1 | 2.65% | 
CC(C)(C)OC(=O)C1=C(CO)CS[C@@H]2[C@H](NC(=O)Cc3ccccc3)C(=O)N12 | -17.3% | 
CC(Sc1nnnn1C1CCCCC1)C(=O)O (stereo unspecified) |  | 79.4 µM (active)
O=[N+]([O-])c1ccccc1S(=O)(=O)Nc1cccc2cccnc12 | 0.987% and -18.8% | 
O=C(CSc1nc(-c2cccc(F)c2)[nH]c1-c1ccccc1)Nc1ccc2c(c1)OCO2 | -7.99% | 
Cc1ccc(-c2nc3ccccn3c2Nc2ccc(F)cc2)o1 | -13.1% | 
Cc1c(S(=O)(=O)O)oc2c1C(=O)C(=O)c1c-2ccc2c1CCCC2(C)C |  | 8.91 µM (active)
COc1ccc(CCN=C2SCC(=O)N2Cc2ccccc2)cc1OC | 3.18% | 
CCOC(=O)c1c(NC(=O)CSc2nnc(CNc3ccc(C)cc3C)o2)sc(C)c1C | -11.8% | 
COc1cc(CNCCSc2nnnn2C)ccc1OCc1ccc(Cl)cc1Cl | 1.83% | 
NC(=O)C1(C(N)=O)OC1c1ccc(Cl)cc1Cl (stereo unspecified) |  | 14.1 µM (active)
COc1ccccc1N1CCN(/N=C/c2ccc(O)cc2O)CC1 | -16.7% | 
O=C(c1ccco1)N(Cc1cccs1)c1ccc(O)cc1 | -6.28% | 
CN(C)N=Nc1ccc2nc[nH]c2c1 |  | 35.5 µM (active)
CC1=NN(c2ccc(Cl)c(C(=O)O)c2)C(=O)/C1=C/c1ccc(-c2ccccc2[N+](=O)[O-])o1 |  | 50.1 µM (active)
CCC(=O)Nc1cccc(C(=O)OCc2cc(=O)n3nc(CC)sc3n2)c1 | 7.59% | 

SMILES | max response, negative = inhibition | Potency
O=C(Nc1nc2ccc(F)cc2s1)c1nc(SCc2ccccc2F)ncc1Cl | -2.57% | 
CCOC(=O)c1c(NC(=O)c2ccc(S(=O)(=O)N(CC)CC)cc2)sc2c1CCCCC2 | -15.3% | 
Cc1cccc(NC(=O)CSc2ncc(-c3ccccc3)[nH]2)c1C | -15.6% | 
FC(F)(F)c1ccccc1-c1nc(-n2ccnc2)c2ccccc2n1 |  | 50.1 µM (active)
Cc1ccc(-c2nc3ccccn3c2Nc2c(C)cccc2C)o1 |  | 79.4 µM (active)
COC(=O)c1ccc(-c2nc3cc(NC(C)=O)ccc3o2)cc1 | -22.5% | 
Cc1ccc(S(=O)(=O)N2CCN(C(=O)N3CCOCC3)CC2)c(C)c1 | -13.6% | 
COC(=O)c1c(C)oc2ccc(N(C(=O)Oc3ccccc3)S(=O)(=O)c3ccccc3)cc12 | 2.55% | 
C[C@@H](NC(=O)OC(C)(C)C)c1nnc(S(=O)(=O)Cc2ccccc2)o1 |  | 28.2 µM (active)
COC(=O)c1sc(=S)n(-c2ccccc2)c1N |  | 79.4 µM (active)
CC(Sc1nnc2c(n1)C1CCC2(C)C1(C)C)C(=O)Nc1ccccc1 (stereo unspecified) | -21.5% | 
CCCC[C@H]1C(=O)N(c2ccccc2)N(c2ccc(O)cc2)C1=O |  | 10 µM (active)
CCc1cc2c(cc3c(=O)n(CC(=O)NCCc4ccc(OC)c(OC)c4)ncn32)s1 | 14.2% | 
Cc1cccn2c(=O)c(C(=O)NC(C)c3ccccc3)cnc12 (stereo unspecified) | -16% | 
CCCCC/C=C\C/C=C\CCCCCCCCCC(N)=O | -2.13% | 
O=C(c1cccc(Br)c1)N1CCN(Cc2cc(=O)n3nc(-c4ccccc4)sc3n2)CC1 | 13% | 
O=C(Nc1ccccc1-c1nnn(CC(=O)N2CCN(c3ccccc3)CC2)n1)c1cccs1 | -0.102% | 
Cc1c(Br)cc(C(=O)N2CCCCCC2)c(C)c1C | -2.34% | 
